High-throughput results as filed in PubChem.
IL-1B inflam inh: blocks inflammasome-driven IL-1 beta release; THP-1 LPS/ATP IL-1B secretion, AlphaLISA, 16 h; active compounds read low; 360,000 compounds, 4.7% hits; AID 743279; activity change, % at 57.5 µM; in the data active = activity change below about -50%; inconclusive = mostly about -30% to -49%
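THP-1 cells pretreated 1 hr with compounds (up to 57.5 uM final), then stimulated with LPS (250 ng/mL final) plus ATP (1.25 mM final); secreted IL-1B measured by AlphaLISA after 16 hr, decreased signal indicating inhibition.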
MCF10A rerep: inducers of DNA re-replication in MCF 10A breast cells; MCF 10A DNA re-replication, Hoechst nuclear intensity, 48 h; Potency, µM (top dose mostly 46.1 µM), hits mostly activators; 350,000 compounds, 2.9% hits; AID 624296; note: nearly all actives have a fitted effect of over 50% in size
KB-V1 cytotox: KB-V1 MDR subline cytotoxicity | KB-V1 MDR cells viability, CellTiter-Glo, 72 h | Potency, µM (highest dose often 46.1 µM), hits mostly cytotoxic | 400,000 compounds, 3.4% hits; note: nearly all actives have a fitted effect of over 60% in size
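Following 72 h at 37 degrees C with compound, KB-V1 cell viability was read by CellTiter-Glo luminescence, medium being phenol-red-free DMEM plus 10% FBS; concentration-response parameters came from normalized, curve-fitted qHTS data.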
KB-3-1 tox: KB-3-1 parental cell cytotoxicity; AID 1347075; Potency, µM (highest dose often 46.1 µM), hits mostly cytotoxic; 400,000 compounds, 1.4% hits; KB-3-1 viability, CellTiter-Glo ATP luminescence, 72 h; note: nearly all actives have a fitted effect of over 60% in size
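Cells are dispensed, compounds pinned in, plates held at 37 °C for 72 h, then CellTiter-Glo is added and luminescence read after 10 minutes. Cell line: parental KB-3-1 in phenol-red-free DMEM, 10% FBS.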
SW480 rereplic: inducers of DNA re-replication in SW480 colon cancer cells; 340,000 compounds, 1.8% hits; Potency, µM (top dose mostly 46.1 µM), usual class: activators; SW480 DNA re-replication, Hoechst DNA content imaging, 48 h; note: nearly all actives have a fitted effect of over 55% in size
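Treated cells incubate 48 hr (37 C, 5% CO2), are stained 40 min with Hoechst, and nuclear fluorescence is enumerated; a rise in nuclei with high DNA signal marks re-replication.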
A number is an active result; . = inactive; ? = inconclusive; / = no result given; [ ] = dose if it differs, or a comment. Hits are enriched below; roughly 9.9% of the tested compounds scored in any of these assays. Unless noted, calls come from the whole dose curve; as a rule, active = well fitted curve in the direction sought with a large enough effect; inconclusive = small, poorly fitted or top-dose-only effect, or another doubt; inactive = no such curve, though single readings can be large; an effect the other way counts as inactive or inconclusive.

SMILES	IL-1B inflam inh	MCF10A rerep	KB-V1 cytotox	KB-3-1 tox	SW480 rereplic
O=C(Cn1c2c(sc1=O)C1c3ccccc3OCC1CS2)Nc1ccc(Cl)c(Cl)c1 (centres undefined)	?	.	.	16µM	.
OC(CNCC1COc2ccccc2O1)COCc1cccs1 (centres undefined)	.	.	21µM	?	.
CC(=O)O[C@@]12CO[C@@H]1C[C@H](O)[C@@]1(C)C(=O)[C@H](O)C3=C(C)[C@@H](OC(=O)C(O)[C@@H](NC(=O)OC(C)(C)C)c4ccccc4)C[C@@](O)([C@@H](OC(=O)c4ccccc4)[C@H]21)C3(C)C (some centres undefined)	/	?	/	/	0.0075µM
NCCCC[C@H]1CN=C(N)N1CCC12CC3CC(CC(C3)C1)C2	-54.7	.	.	.	.[9.22 µM]
CC(C)c1ccc(OCC(=O)NCc2ccccc2)cc1	.	.	?	.	.[9.22 µM]
COc1cccc2sc(Nc3nc4ccc(NC(C)=O)cc4s3)nc12	.	3.3µM	.	16µM	?
O=C(c1csc2ccccc12)N1CCN(c2ccc(Cl)c(Cl)c2)CC1	.	.[0.0737 µM]	.	.	.
O=C(c1ccccc1)C1C(c2ccccc2)C1[N+](=O)[O-] (centres undefined)	-56.1	.	.	.	.
CCN(CCO)Cc1csc2ccc(Cl)cc12	.	.	.	.	.
COc1ccc(C(=O)OCC(=O)c2ccc3c(c2)NC(=O)CO3)cc1S(=O)(=O)N1CCOCC1	.	.	.	.	.
CC1=C(c2ccc(C)c(C)c2)S(=O)(=O)N(Cc2ccc(C(=O)NCc3ccccc3F)cc2)C1=O	/	/	.	.	/
CC(C)NC(=O)C(=O)NCCCN1CCOCC1	.	.	.	.	.
Cc1c(NC(=O)COc2cccc(Cl)c2Cl)c(=O)n(-c2ccccc2)n1C	.	.	.	.	.
COc1ccc(C(C(=O)Nc2ccc3c(c2)OCO3)N(C)C(=O)Cc2c[nH]c3ccccc23)cc1 (centres undefined)	-58.2	.	.	.	.
COc1cccc(-c2nnc(NC(C)=O)o2)c1	.	.	.	.	.
COc1ccc(OCCNC(=O)c2cccc(Oc3ccc(C(F)(F)F)cc3[N+](=O)[O-])c2)cc1	.	?	2.91µM	?	.
CCCN(C1CCS(=O)(=O)C1)S(=O)(=O)c1ccc(F)cc1 (centres undefined)	.	.	.	.	.
CCn1c(SCc2nc(-c3ccccc3)no2)nnc1-c1cccs1	.	.	.	.	.
CN1CCC(=C2c3ccccc3Sc3ccccc32)CC1	?	27µM	?	.	?
COCCCNC(=O)c1cccn2c(=O)c3cc4ccccc4cc3nc12	-85.7	13µM	4.11µM	.	?
O=C(/C=C/c1ccc(F)cc1)NC(=S)NC1CCCCC1	.	.	.	?	.
CCc1ccc(Nc2n[n+](-c3ccccc3)c(-c3ccc(N(CC)CC)cc3)s2)cc1	.	?	.	.	.
COc1ccccc1CCNC(=O)CNC(=O)Cc1cccc2ccccc12	.	.	.	.	.
O=C1NCC(O)=C1C=NC12CC3CC(CC(C3)C1)C2	.	14.6µM	.	.	?
O=c1[nH]c(C2CCN(S(=O)(=O)c3ccc(C(F)(F)F)cc3)CC2)nc2c1nnn2Cc1ccccc1	-71	.	?	.	.
SMILES	IL-1B inflam inh	MCF10A rerep	KB-V1 cytotox	KB-3-1 tox	SW480 rereplic
Cc1cc(NC(=O)CSc2nc3ccccc3n2CCC#N)no1	-56	.	.	.	.
O=C(/C=C1\SC(=O)NC1=O)Nc1ccc(C(=O)O)cc1	.	.	.	.	.
O=C(NCC1CCCO1)c1ccc(N2CCCCC2)c([N+](=O)[O-])c1 (centres undefined)	.	.	.	.	.
Cc1cc(/C=C(\C#N)C(=O)Nc2ccccc2)c(C)n1-c1ccc(C(=O)O)cc1	?	.	.	.	.
CCCOC(=O)CSC1=C(C#N)C(c2ccc3c(c2)OCO3)CC(=O)N1 (centres undefined)	.	?	.	?	.
CCCN(CCC)CCNC(=O)C1CCN(Cc2nc(-c3ccc(Cl)cc3)oc2C)CC1	?	.	?	23µM	.
COc1ccc(NC(=O)CC2C(=O)N(C)C(=S)N2CCc2ccccc2)cc1 (centres undefined)	.	?	10.3µM	?	?
